Tests used:
Assay in all cases: log2 ratio of Biotin-Ahx-Ub-VS probe labelling (fragment/DMSO); higher = less target engagement (more negative = stronger competition), active = hit call of the paper (q ≤ 0.05, log2 ratio ≤ -1)
Conditions in all cases: compound concentration: 200 uM; treatment time: 3 h
USP42 = molecular target: T1, USP42 (UniProt Q9H9J4)
T1 sequence (whole entry): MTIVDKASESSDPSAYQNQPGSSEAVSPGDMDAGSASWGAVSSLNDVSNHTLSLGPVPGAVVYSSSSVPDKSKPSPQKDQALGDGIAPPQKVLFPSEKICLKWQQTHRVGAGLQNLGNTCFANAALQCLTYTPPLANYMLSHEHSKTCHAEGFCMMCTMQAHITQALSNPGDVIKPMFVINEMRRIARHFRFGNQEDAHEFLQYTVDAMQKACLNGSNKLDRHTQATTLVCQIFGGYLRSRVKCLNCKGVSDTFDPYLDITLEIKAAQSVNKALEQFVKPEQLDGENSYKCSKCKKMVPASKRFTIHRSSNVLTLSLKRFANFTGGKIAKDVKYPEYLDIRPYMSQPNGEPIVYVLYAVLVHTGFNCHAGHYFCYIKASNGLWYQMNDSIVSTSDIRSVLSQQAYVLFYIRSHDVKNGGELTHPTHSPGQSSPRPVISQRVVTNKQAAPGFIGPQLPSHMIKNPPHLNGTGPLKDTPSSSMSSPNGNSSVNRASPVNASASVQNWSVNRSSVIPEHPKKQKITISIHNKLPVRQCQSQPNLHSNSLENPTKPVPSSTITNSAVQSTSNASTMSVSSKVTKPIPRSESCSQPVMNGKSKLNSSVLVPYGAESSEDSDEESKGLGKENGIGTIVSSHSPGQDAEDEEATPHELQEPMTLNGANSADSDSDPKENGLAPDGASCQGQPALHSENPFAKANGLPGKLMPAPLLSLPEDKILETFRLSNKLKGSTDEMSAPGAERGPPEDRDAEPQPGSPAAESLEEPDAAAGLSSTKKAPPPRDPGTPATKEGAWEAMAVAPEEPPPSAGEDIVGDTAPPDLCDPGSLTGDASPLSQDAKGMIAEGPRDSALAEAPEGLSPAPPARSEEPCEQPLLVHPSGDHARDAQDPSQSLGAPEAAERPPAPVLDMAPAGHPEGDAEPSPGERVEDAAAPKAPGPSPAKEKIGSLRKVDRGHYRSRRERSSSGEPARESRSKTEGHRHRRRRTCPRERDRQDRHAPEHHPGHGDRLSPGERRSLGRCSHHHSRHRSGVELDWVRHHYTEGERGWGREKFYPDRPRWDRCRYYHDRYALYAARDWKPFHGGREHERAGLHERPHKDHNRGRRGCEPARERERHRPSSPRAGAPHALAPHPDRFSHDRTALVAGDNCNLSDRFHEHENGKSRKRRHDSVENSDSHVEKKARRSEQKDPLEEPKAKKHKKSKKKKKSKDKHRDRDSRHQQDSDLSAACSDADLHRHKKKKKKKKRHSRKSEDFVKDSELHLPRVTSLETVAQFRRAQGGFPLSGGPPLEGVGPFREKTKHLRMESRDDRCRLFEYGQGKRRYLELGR
Summary of the method: (§1)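 Average log2 ratios of fragment over vehicle were obtained by unpaired t-test from global-median-normalised Spectronaut label-free quantities. Proteins with ≥2 unique peptides were included. HEK293T lysate (495 µg per sample) was treated in triplicate with fragment at 200 µM or vehicle for 3 h, then with Biotin-Ahx-Ub-VS at 0.5 µM final for 1 h, and labelled DUBs were NeutrAvidin-enriched and run by diaPASEF LC-MS/MS.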

USP46 = USP46 (UniProt P62068)
Sequence of USP46 (P62068 whole entry): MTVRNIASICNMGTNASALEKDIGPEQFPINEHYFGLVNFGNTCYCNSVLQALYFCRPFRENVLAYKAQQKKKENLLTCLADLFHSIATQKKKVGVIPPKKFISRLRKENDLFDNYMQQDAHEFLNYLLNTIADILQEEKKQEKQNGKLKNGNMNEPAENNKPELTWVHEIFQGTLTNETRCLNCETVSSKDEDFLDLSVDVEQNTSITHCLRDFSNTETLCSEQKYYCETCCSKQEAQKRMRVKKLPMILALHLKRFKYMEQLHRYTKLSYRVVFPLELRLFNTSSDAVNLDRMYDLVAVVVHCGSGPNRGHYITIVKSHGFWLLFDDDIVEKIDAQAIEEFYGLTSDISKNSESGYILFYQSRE
Summary of the method: as §1

USP47 = molecular target: T2, USP47 (UniProt Q96K76)
T2 sequence (whole entry): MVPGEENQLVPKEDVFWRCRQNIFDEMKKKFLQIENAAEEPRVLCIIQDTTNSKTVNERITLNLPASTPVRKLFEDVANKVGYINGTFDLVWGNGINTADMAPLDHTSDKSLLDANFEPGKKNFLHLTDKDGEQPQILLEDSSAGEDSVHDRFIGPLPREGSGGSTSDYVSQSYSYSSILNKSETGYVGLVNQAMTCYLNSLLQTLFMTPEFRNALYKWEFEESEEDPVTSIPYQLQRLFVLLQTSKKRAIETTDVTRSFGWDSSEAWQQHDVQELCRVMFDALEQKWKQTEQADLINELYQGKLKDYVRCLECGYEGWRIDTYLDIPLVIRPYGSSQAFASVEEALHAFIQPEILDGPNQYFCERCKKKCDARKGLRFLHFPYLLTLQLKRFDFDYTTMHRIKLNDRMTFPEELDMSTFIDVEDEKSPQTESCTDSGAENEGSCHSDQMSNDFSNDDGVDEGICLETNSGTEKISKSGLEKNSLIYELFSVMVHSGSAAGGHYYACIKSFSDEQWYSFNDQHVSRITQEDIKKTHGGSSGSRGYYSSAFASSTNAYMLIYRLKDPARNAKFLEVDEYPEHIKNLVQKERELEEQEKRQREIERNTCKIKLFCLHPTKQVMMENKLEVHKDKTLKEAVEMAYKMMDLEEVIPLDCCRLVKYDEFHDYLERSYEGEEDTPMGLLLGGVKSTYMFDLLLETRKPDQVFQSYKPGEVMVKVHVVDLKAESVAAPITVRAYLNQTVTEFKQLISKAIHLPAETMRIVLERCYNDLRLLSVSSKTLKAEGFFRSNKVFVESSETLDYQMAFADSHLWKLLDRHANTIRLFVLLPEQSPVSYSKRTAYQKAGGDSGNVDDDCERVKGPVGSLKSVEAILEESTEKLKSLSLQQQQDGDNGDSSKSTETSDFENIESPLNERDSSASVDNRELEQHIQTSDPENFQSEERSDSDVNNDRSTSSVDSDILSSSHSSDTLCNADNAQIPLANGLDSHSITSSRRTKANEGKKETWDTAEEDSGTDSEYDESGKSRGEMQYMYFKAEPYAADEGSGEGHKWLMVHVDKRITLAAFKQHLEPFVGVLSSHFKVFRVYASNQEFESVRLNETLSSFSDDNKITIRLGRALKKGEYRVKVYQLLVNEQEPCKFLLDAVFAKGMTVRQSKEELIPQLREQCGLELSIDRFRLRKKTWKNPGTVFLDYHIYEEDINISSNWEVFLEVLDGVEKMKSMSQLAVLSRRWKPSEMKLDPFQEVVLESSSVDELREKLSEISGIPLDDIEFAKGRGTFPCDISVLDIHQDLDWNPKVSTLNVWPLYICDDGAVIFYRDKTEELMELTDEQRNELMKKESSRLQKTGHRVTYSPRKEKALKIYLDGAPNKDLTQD
Summary of the method: as §1

USP48 = molecular target: T3, USP48 (UniProt Q86UV5)
T3 sequence (whole entry): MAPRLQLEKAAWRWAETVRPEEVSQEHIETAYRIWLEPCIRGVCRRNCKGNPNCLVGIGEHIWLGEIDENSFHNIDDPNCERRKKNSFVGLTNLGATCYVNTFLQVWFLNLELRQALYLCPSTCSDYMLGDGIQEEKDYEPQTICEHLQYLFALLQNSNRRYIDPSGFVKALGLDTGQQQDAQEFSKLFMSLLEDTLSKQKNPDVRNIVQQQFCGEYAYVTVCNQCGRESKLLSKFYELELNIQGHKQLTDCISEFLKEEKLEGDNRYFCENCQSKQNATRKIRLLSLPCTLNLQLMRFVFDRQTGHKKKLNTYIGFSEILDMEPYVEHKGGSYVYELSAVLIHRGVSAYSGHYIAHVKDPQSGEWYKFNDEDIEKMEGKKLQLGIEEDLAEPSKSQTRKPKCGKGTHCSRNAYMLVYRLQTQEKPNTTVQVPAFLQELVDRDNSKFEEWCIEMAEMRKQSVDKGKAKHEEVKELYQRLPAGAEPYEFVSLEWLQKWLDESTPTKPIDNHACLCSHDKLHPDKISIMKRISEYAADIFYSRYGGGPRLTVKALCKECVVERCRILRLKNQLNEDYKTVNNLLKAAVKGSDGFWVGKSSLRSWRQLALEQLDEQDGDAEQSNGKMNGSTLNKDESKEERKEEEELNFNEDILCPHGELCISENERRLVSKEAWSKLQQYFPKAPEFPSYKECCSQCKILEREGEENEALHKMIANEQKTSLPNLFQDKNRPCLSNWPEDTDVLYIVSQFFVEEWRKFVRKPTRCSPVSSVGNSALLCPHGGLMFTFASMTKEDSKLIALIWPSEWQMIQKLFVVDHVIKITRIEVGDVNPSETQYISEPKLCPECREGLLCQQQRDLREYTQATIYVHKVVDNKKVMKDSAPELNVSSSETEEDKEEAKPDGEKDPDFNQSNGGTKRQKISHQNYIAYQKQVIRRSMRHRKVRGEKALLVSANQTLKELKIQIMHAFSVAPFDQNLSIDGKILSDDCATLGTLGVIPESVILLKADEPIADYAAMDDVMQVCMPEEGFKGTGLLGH
Summary of the method: as §1

USP5 = molecular target: T4, USP5 (UniProt P45974)
T4 sequence (whole entry): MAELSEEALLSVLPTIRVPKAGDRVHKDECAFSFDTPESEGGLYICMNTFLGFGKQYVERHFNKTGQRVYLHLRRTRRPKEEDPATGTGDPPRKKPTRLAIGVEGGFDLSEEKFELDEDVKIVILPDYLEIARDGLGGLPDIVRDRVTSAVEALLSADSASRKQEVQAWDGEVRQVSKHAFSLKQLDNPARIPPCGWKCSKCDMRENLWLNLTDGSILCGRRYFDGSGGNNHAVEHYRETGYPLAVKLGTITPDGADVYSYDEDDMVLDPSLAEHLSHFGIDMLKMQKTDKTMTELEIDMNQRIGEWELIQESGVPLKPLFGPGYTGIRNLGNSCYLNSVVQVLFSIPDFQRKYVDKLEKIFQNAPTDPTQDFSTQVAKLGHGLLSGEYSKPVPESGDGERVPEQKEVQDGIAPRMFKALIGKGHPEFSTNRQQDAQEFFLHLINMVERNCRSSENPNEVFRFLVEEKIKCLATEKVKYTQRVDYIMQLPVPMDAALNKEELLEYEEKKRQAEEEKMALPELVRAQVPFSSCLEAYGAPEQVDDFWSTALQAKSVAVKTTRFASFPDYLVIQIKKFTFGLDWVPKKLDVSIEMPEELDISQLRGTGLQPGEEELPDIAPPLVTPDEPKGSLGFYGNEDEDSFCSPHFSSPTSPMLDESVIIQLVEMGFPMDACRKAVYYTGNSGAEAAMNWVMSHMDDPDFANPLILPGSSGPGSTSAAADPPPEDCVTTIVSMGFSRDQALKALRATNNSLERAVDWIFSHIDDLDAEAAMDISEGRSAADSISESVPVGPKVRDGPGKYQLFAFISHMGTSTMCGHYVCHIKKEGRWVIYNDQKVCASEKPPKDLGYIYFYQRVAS
Summary of the method: as §1

USP54 = USP54 (UniProt Q70EL1)
Sequence of USP54 (Q70EL1 whole entry): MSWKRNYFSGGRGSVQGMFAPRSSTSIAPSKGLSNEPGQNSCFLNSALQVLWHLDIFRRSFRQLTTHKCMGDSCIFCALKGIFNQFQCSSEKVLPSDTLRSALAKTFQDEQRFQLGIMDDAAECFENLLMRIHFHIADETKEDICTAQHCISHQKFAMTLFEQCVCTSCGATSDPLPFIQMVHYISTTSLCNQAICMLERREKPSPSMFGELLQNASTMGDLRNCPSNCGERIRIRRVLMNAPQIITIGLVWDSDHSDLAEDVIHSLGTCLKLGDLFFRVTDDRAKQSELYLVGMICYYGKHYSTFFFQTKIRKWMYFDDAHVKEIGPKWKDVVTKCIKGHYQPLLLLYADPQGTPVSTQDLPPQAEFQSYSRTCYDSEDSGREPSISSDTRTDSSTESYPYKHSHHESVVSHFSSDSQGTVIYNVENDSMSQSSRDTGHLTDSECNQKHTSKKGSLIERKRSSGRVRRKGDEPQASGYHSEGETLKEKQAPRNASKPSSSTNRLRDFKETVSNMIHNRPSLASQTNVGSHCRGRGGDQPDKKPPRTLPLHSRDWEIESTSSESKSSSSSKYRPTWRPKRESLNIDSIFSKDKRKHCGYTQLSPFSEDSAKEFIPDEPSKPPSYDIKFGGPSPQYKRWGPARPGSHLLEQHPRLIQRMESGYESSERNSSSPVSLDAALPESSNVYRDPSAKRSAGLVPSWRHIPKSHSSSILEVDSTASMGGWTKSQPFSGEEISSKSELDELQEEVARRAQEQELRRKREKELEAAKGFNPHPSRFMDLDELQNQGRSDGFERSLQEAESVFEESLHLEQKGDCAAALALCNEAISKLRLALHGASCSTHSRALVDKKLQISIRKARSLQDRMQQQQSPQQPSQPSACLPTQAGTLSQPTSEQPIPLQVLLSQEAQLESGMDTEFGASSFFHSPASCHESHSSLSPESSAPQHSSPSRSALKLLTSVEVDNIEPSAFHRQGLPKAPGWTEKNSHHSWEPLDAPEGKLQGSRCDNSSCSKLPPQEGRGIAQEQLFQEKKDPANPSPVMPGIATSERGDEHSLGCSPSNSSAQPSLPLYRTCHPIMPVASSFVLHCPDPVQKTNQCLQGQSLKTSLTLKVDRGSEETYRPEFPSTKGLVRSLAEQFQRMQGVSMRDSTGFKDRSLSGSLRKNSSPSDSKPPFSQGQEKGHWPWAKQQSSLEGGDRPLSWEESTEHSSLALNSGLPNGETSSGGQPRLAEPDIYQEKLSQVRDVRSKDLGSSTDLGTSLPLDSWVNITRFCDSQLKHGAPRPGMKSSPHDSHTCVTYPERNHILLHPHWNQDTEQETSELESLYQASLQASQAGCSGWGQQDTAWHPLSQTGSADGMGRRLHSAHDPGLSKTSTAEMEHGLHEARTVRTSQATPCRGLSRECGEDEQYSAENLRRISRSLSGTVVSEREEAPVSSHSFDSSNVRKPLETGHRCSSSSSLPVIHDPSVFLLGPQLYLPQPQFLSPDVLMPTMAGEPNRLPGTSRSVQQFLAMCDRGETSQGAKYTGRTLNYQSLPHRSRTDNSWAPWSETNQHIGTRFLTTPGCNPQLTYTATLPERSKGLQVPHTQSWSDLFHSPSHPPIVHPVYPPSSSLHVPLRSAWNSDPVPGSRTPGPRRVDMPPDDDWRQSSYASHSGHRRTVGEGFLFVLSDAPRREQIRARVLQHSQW
Summary of the method: as §1

USP7 = USP7 (UniProt Q93009)
Summary of the method: as §1

USP8 = molecular target: T5, USP8 (UniProt P40818)
T5 sequence (whole entry): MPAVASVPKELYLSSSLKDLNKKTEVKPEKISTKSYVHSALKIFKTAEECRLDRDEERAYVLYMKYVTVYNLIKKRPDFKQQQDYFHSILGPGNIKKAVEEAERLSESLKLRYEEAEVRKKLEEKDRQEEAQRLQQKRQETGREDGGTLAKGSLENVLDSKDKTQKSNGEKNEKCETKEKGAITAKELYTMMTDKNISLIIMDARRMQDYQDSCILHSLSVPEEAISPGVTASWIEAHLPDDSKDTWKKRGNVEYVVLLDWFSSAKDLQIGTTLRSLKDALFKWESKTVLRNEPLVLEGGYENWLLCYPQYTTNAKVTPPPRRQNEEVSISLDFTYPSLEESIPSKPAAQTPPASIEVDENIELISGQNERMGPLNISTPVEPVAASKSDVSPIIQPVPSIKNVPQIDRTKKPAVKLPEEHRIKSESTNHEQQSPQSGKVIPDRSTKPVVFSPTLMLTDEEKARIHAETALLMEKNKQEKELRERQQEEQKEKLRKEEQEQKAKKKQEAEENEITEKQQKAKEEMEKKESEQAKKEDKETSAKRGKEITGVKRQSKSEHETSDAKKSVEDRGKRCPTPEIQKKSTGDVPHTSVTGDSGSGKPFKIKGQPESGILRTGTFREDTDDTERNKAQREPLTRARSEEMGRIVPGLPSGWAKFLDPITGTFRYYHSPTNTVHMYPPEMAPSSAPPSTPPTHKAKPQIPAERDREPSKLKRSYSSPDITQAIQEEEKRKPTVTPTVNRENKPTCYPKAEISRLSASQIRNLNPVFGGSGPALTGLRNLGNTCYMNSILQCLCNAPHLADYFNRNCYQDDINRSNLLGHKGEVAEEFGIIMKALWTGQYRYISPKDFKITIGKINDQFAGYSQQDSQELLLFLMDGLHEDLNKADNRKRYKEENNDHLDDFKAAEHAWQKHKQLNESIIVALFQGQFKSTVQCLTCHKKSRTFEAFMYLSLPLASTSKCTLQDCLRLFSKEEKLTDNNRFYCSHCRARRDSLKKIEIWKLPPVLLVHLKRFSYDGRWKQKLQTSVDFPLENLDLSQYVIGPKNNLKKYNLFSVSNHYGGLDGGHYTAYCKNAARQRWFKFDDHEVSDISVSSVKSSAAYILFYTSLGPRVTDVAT
Summary of the method: as §1

USP9X = USP9X (UniProt Q93008)
Sequence of USP9X (Q93008 whole entry): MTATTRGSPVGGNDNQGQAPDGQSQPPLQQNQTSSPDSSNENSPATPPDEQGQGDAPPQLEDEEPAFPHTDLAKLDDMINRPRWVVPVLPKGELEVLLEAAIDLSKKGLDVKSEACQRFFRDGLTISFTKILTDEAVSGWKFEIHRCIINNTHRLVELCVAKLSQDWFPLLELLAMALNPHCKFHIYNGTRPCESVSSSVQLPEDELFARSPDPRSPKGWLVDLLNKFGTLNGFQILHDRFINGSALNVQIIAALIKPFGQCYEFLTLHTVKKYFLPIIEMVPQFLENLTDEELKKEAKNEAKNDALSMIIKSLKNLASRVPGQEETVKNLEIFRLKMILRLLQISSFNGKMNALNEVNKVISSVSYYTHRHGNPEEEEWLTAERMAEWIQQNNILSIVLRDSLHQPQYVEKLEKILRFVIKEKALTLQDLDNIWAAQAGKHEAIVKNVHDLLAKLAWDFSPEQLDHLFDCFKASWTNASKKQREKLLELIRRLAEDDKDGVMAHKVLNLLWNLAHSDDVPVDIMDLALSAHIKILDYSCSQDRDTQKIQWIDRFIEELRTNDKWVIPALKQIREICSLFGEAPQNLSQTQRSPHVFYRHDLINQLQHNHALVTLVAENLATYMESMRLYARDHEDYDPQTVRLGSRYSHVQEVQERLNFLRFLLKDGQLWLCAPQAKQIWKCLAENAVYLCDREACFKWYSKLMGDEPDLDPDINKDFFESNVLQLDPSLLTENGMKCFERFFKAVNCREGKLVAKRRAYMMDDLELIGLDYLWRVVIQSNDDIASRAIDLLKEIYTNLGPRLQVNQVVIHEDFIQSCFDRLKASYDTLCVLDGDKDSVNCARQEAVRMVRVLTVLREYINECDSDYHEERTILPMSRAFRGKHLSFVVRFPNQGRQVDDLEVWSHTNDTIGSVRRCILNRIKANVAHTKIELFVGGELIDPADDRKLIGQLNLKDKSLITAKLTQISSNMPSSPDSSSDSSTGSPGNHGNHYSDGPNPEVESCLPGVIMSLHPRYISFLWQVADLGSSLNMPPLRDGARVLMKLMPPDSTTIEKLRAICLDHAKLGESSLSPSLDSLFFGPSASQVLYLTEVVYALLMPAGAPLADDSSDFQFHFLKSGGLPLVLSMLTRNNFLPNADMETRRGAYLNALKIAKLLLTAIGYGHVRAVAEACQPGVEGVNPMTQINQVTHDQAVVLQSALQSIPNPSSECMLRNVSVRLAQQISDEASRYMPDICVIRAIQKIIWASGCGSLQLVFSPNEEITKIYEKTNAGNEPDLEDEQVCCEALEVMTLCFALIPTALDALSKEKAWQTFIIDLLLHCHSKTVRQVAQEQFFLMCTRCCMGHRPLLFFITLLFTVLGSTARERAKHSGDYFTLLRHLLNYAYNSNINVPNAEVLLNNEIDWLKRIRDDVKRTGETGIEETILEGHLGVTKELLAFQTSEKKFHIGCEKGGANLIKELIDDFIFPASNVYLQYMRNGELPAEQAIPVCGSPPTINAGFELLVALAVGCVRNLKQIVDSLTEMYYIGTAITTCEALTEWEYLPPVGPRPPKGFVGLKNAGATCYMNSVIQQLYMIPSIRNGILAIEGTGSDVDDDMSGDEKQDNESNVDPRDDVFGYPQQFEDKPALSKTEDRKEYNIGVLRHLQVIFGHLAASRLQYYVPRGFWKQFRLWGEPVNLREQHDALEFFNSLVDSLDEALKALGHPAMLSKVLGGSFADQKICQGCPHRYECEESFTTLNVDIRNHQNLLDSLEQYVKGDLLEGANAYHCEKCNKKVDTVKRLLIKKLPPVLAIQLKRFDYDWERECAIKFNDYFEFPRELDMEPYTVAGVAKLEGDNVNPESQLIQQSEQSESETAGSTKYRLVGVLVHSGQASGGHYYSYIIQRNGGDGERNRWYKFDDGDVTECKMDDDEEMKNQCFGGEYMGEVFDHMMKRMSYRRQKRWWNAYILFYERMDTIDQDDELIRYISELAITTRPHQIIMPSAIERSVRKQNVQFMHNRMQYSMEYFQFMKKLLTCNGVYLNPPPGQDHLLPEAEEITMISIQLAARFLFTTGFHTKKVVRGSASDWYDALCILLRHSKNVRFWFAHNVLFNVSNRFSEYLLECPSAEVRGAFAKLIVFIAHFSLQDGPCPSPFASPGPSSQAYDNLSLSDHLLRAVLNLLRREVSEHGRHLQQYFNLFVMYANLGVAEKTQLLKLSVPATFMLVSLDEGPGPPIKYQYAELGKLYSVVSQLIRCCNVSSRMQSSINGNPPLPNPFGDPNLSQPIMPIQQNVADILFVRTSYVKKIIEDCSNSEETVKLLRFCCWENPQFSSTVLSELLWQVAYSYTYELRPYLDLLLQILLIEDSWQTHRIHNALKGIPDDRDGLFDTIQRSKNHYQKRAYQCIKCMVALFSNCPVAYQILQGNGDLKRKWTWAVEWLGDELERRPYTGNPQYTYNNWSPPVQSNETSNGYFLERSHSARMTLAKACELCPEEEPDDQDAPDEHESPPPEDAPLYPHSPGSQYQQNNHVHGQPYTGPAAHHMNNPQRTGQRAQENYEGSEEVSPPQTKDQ
Summary of the method: as §1

UniProt O00487 = molecular target: UniProt O00487
Sequence of UniProt O00487 (O00487 whole entry): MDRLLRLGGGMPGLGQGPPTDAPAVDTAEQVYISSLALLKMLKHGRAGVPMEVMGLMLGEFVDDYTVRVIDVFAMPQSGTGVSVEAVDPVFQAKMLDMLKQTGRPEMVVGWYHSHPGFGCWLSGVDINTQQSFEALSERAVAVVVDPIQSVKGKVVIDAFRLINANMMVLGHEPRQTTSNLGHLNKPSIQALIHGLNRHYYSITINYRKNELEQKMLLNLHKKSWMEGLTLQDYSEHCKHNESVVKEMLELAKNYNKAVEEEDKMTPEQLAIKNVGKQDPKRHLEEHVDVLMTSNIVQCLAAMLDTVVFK
Summary of the method: as §1

Measured: log2 ratio of Biotin-Ahx-Ub-VS probe labelling

CCN(Cc1ccc(C#N)cc1F)C(=O)CCl
inactive: USP42 -0.249 | USP46 -0.114 | USP47 -0.791 | USP5 0.258 | USP54 0.521 | USP8 -0.229 | USP9X -0.229 | UniProt O00487 -0.0587
active: USP48 -1.26 | USP7 -1.26
